# D1 PAM: Potentiators of Human D1 Dopamine Receptor: qHTS. AID 504651, 2011. HEK293 TREx D1 cells, calcium flux, dopamine EC20 potentiation. D(1A) dopamine receptor (Homo sapiens), P21728. potentiation, % at 10 µM. 0.036% of 360,000 active; in the data active means potentiation above about 30%; further: 0% is about no effect
# D1 antag: Antagonist of Human D 1 Dopamine Receptor: qHTS; D(1A) dopamine receptor (Homo sapiens), P21728; HEK293 TREx D1 cells, calcium flux, dopamine EC80; stronger effect = lower value; activity change, negative = inhibition, % at 10 µM; 3.2% of 360,000 active; AID 504652, 2011; in the data active means activity change below about -30%; further: on the % scale 0 is the no-effect control and ±100 the full control effect
#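 Tetracycline-induced HEK293 T-REx cells with force-coupled D1 receptor were loaded with a no-wash calcium dye. Compound was added after a 10 s baseline and read kinetically for 180 s; EC80 dopamine was then added and calcium flux followed another 180 s.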
# D1 agonist: Allosteric Agonists of the Human D1 Dopamine Receptor: qHTS; AID 504660, 2011; activation, % at 2 µM; D(1A) dopamine receptor (Homo sapiens), P21728; 1% of 360,000 active; HEK293 T-REx D1 cells, calcium flux, agonist mode; further: 0% is about no effect
#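 Inducible HEK293 T-REx D1 cells, force-coupled to calcium signalling, were plated at 4000 cells/well with tetracycline and held overnight at 30 C. After no-wash calcium dye loading, compound-evoked calcium rise over 180 s flagged agonists.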
# TRHR agonist: qHTS for Small Molecule Agonists and Allosteric Enhancers of Human TRH Receptor: Primary Screen for Agonists | Thyrotropin-releasing hormone receptor (Homo sapiens), P34981 | TRHR cells, calcium flux fluo-8, FDSS agonist mode | 0.18% of 360,000 active | activation, % at 2 µM | AID 493084, 2011; further: 0% is about no effect
# Target sequence (P34981 whole entry, looked up): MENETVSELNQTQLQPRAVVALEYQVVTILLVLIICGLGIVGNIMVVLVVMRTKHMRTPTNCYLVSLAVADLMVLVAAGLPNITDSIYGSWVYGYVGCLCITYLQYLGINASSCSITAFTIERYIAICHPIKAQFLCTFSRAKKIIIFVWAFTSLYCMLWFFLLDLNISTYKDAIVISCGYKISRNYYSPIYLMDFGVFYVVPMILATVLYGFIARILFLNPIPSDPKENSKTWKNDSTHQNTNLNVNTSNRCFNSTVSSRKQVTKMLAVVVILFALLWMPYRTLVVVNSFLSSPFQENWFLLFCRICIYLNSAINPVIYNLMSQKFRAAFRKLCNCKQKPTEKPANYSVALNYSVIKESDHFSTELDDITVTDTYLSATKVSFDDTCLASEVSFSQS
#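 In this calcium-flux screen, cells bearing human TRHR are dye-loaded with fluo-8, baselined for 10 cycles, then exposed to library compounds; positive kinetic calcium responses during the agonist phase mark hits, with TRH as control.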
# Glioma ERSR ind: qHTS for Inducers of the Endoplasmic Reticulum Stress Response (ERSR) in Human Glioma: qHTS; U87-MG GRP78 promoter luciferase reporter, 16 h; Potency, µM, for the others: at the top dose activation, actives largely listed as activators; 0.02% of 420,000 active; AID 602332, 2012; active means well fitted activation curve with a large enough effect; further: potency means the concentration at half of the fitted maximal effect; series mostly up to about 76 µM; % of control where 0% means no effect; nearly all actives have a fitted effect of over 35% in size
#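 Stably transfected U87-MG human glioma cells carrying a GRP78-based luminescent sensor were seeded at 1000 cells/well, pin-dosed with compounds and incubated 16 h. Luciferase reagent was then added, and end-point luminescence was read after 10 min at room temperature.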
# TRHR enhancer: qHTS for Small Molecule Agonists and Allosteric Enhancers of Human TRH Receptor: Primary Screen for Enhancers | AID 493056, 2011 | TRHR cells, fluo-8 calcium fluorescence, EC20 TRH enhancement | Thyrotropin-releasing hormone receptor (Homo sapiens), P34981 | 0.66% of 360,000 active | enhancement, % at 2 µM; in the data active means enhancement above about 30%; further: 0% is about no effect
#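 TRHR-expressing cells loaded with fluo-8 calcium dye were read kinetically (ex 480/em 530) during compound addition, then stimulated with an EC20 of TRH (10 nM final). Enhancement of the Gq-mediated intracellular calcium response was scored.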
# An asterisk follows results filed as active; / = no result shown; ! = repeats disagree. Only some compounds are listed: those with a hit (about 4% of all), similar ones and a draw of the others. Unless noted, no stated cut-off is given here; in the data, active means activation above about 30%; inactive means the rest.
SMILES,D1 PAM,D1 antag,D1 agonist,TRHR agonist,Glioma ERSR ind,TRHR enhancer
CCC(C)[C@H](NC(=O)N1CC(=O)Nc2ccccc21)C(=O)N1CCC[C@H]1C(=O)O (stereo not given in full),-3,-6,2,0,-2%,-1
COc1ccc(C2CC(c3ccccc3)=NN2c2ccc(N)cc2)cc1 (stereo not given),-3,-30*,8,1,0%,-1
COc1ccc(-n2cc(CNCCc3ncc(C)[nH]3)c(-c3ccccc3Cl)n2)cc1,3,2,2,0,-5%,16
CN(C)Cc1cc2ccccc2c2c1COC2,-1,1,5,0,-2%,-1
O=C(C[n+]1ccc(C(=O)c2ccccc2)cc1)Nc1ccc(C(F)(F)F)cc1,-3,-43*,2,0,-3%,3
CCCN1CCN(CCCNC(=O)c2cc3c(s2)-c2ccccc2OC3)CC1,-11,-12,5,0,1%,37*!
COC(=O)c1ccccc1N1C(=O)[C@@H]2C(c3ccc(Br)cc3)=NO[C@@H]2C1=O,-3,-48*,8,1,-9%,14
O=C(Nc1c(-c2ccccc2)nc2ccccn12)c1ccccc1,-2,2,6,0,-2%,-5
Cc1ccccc1-c1ccnc2[nH]n(-c3ccccc3)c(=O)c12,14,-37*!,4,0,1%,4
Cc1ccc(C(C)C)c(OC/C(O)=C(\C#N)c2nc3ccccc3[nH]2)c1,-4,-32*,2,0,-3%,1
CCCN1C(=O)S/C(=C/c2ccc(N3CCOCC3)o2)C1=O,11,-21,103*,-1,1%,5
CCCNC(=O)Cn1c(=O)/c(=C/c2ccc(-c3cccc([N+](=O)[O-])c3)o2)s/c1=C\C(=O)C(C)(C)C,/,/,/,/,-3%,/
COc1ccc(-c2nn(-c3ccccc3)cc2C(=O)Nc2ccccc2OC)cc1,-4,-14,10,-2,2%,44*
Cc1nc(-c2ccccc2)sc1C(=O)CSc1ccc(Br)cc1,-2,-36*,11,2,1%,2
COC(=O)c1cccc(C23CC4(C2)[C@H](CN(Cc2ccc(-c5ccccc5)cc2)[C@@H]4c2ccccc2)C3c2ccc(Cl)nc2)c1 (stereo not given in full),-9,-36*,2,0,-1%,6
CNC[C@H](CC1CCCCC1)NC[C@H](Cc1ccccc1)NCCC12CC3CC(CC(C3)C1)C2,4,8,32*,1,-12%,7
CC(=O)c1ccc(N2CCN(C(=O)CCCCn3c(=O)[nH]c4ccccc4c3=O)CC2)cc1,-5,-32*,5,0,-3%,2
NC(=O)c1nsc(C(=O)N(c2ccc(Cl)cc2)C(C(=O)NCC2CCCO2)c2cccs2)c1N (stereo not given),-5,-33*,2,1,0%,-5
CCCC(=O)Nc1ccc(C(=O)NNC(=S)NC(=O)c2cccs2)cc1,/,/,/,/,1%,/
CO[C@H]1COC(=O)[C@H](C)COC(=O)C/C=C\[C@@H](C)[C@H](OC)COC(=O)C/C=C\[C@@H]1C,/,/,/,/,-1%,/
CCC1CCCCN1CCNC(=O)C1CCN(S(=O)(=O)c2cccc3nsnc23)CC1 (stereo not given),35*,-2,2,0,-5%,-1
Cc1ccc(Nc2cc(C)nc3c(C)cccc23)cc1,-12,-33*,0,0,-3%,-3
COc1cc(C(=O)N(C)C2CCCCC2)ccc1OC1CCN(C(C)=O)CC1,-1,-9,2,0,0%,21
CCCC1(C)C(C#N)(C#N)C1(C#N)C#N,/,/,/,/,-14%,/
Cc1cc(C)n(Cc2ccc(C(=O)Nc3cccc(Br)c3)o2)n1,-2,-28,38*,0,5%,-7
SMILES,D1 PAM,D1 antag,D1 agonist,TRHR agonist,Glioma ERSR ind,TRHR enhancer
Cc1ccc(CSc2oc(-c3ccco3)nc2S(=O)(=O)c2ccc(Cl)cc2)cc1,1,-15,12,1,-3%,-8
NC1=NCCCC1,/,/,/,/,4%,/
NC(=O)C1(N2CCCCC2)CCN(C(=O)Nc2ccc(F)cc2F)CC1,-1,-2,3,-1,/,4
O=Nc1ccc(/C=C/c2ccnc3ccccc23)cc1,/,/,/,/,-4%,/
COc1ccc(S(=O)(=O)Nc2cccc3c2O[C@H](CN(C)CC2CCCCC2)[C@@H](C)CN([C@H](C)CO)C3=O)cc1,/,/,/,/,-3%,/
CN(C)C(=O)N(CCCN1CCOCC1)Cc1cccc2ccccc12,-14,-49*,2,0,-4%,-7
N#CC1=C(SCC(=O)c2ccccc2)NC2=C(C(=O)CCC2)C1c1ccco1 (stereo not given),-11,-44*,14,-1,-5%,-4
Cc1cc(C)nc(N2CCCC(C(=O)NCC(c3ccccc3)c3ccccc3)C2)n1 (stereo not given),12,-7,5,0,-8%,-16
O=C(O/N=C(/c1ccccc1)c1ccncc1)c1cccc(F)c1,-14,-59*,2,1,6%,7
CCCCCc1cc(=O)oc2c(C(CCN3CCN(c4ccccc4)CC3)c3ccc4c(c3)OCO4)c(OC)cc(OC)c12 (stereo not given),-6,-31*,2,0,-1%,23
COc1ccc(CC(=O)NC(=S)Nc2ccc(S(N)(=O)=O)cc2)cc1,-9,10,34*,2,-1%,0
COc1cccc(NC(=O)COC(=O)CCn2c(C)csc2=O)c1,6,-2,1,0,1%,1
COc1ccc(OCCNC(=O)Nc2cc(F)c(F)cc2Cl)cc1,-7,-18,4,0,-5%,4
S=C(NCCC(c1ccccc1)c1ccccc1)Nc1cccc(Cl)c1,-4,-49*,3,0,-5%,-2
COCCOC(=O)c1[nH]c2c(c1C)C(=O)CC(c1ccccc1)C2 (stereo not given),-2,-18,6,0,-4%,0
Cc1cn(CC(=O)N(C)Cc2ccco2)c(=O)[nH]c1=O,/,/,/,/,-4%,/
O=C(NCc1ccco1)c1csc2c1CCCCC2,0,-33*,1,-1,1%,-4
O=C(COc1ccc(Cl)cc1)OCC(=O)N1CCCCCC1,7,-34*,1,0,-6%,-2
CCN(c1ccccc1)S(=O)(=O)c1ccc(C(=O)N(CCCN(C)C)c2nc3c(C)cccc3s2)cc1,1,23,11,1,-4%,-3
Cc1ccc(-c2c(C(=O)N/N=C/c3ccsc3)nnn2-c2nonc2N)cc1,10,111,148*,0,-1%,19
